Only some compounds are listed: those with a hit (about 21% of all), similar ones and a draw of the others.
CHX counter: affects cycloheximide protein synthesis inhibition readout, counter-screen; 12% of 300,000 active; cell reporter, cycloheximide protein synthesis inhibition counterscreen; AID 2314; max response, %; in the data active = max response mostly above about 13%, no sharp cut-off; inactive = mostly below about 14%; also: read at 38.3 µM for the half of the compounds with a filed dose; 0% is about no effect
Giardia FBPA inh: blocks Giardia fructose-bisphosphate aldolase activity; A8B2U2; purified Giardia FBPA; Potency, µM (doses to about 59.6 µM), for inactives: top-dose activity, negative = inhibition, hits mostly inhibitors; 0.71% of 290,000 active; AID 2451; also: potency is read from the fitted curve at half-maximal effect; % is scaled to controls: 0 for no effect and ±100 for the full control effect; nearly all actives have a fitted effect of over 55% in size
Target sequence (A8B2U2 whole entry, looked up): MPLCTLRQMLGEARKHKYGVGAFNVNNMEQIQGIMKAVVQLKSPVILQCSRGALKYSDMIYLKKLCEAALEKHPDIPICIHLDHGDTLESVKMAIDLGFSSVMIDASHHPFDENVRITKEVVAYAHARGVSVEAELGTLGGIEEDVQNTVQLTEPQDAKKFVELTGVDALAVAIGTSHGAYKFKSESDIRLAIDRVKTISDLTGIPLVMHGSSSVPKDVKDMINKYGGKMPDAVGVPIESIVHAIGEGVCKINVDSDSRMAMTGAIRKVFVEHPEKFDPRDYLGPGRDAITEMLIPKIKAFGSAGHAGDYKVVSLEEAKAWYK
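40 nM FBPA preincubated 10 min at RT with compound (up to 57.5 uM final), then substrate plus GAPDH/TPI/NAD/arsenate coupling and diaphorase/resazurin added. Fluorescence read after 20 min at RT, 525/598 nm.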
Pf growth 48h: P. falciparum growth inhibition at 48 hours (one generation); P. falciparum luciferase growth in erythrocytes, 48 h; AID 504832; 5.9% of 310,000 active; Potency, µM (doses to about 28.7 µM), without a hit: at the highest dose activity change, negative = inhibition, usual class: inhibitors; also: potency is read from the fitted curve at half-maximal effect; % is scaled to controls: 0 for no effect and ±100 for the full control effect
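Read-out is firefly luciferase luminescence from an integrated reporter in P. falciparum, so falling signal marks reduced parasite growth. Infected erythrocytes were at 2% hematocrit and 0.1% parasitemia (final) in Albumax-supplemented RPMI 1640.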
Pf growth 96h: P. falciparum growth inhibition at 96 hours; P. falciparum luciferase reporter growth, 96 h; Potency, µM (top dose mostly 28.7 µM), for the others: at the top dose activity change, negative = inhibition, actives largely listed as inhibitors; 6.9% of 320,000 active; AID 504834; also: potency is read from the fitted curve at half-maximal effect; % is scaled to controls: 0 for no effect and ±100 for the full control effect
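Two-generation exposure (96 h) targets delayed-death phenotype. Reporter parasites carrying integrated firefly luciferase, in red cells at 2% hematocrit and 0.05% parasitemia final, kept at 37 C, 5% CO2; luminescence loss indicates inhibition.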
NS1 function inh: blocks influenza NS1 protein function; Potency, µM (series often up to 46.1 µM), for the others: at the top dose activity, positive = more growth; AID 2326; 0.4% of 270,000 active; calls by dose curve; also: potency is read from the fitted curve at half-maximal effect; actives are rising curves; nearly all actives have a fitted effect of over 50% in size
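A cell-based growth assay was used: compounds that relieve NS1-induced slow growth of budding yeast raise OD600. Assay medium was yeast nitrogen base with ammonium sulphate and -URA supplement, pH 6.0, with 2% galactose.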
Shiga inhibitor: blocks Shiga toxin action in Vero cells | inhibition, % at 38.7 µM | AID 2315 | 9.2% of 290,000 active | Vero cells, Shiga toxin protein synthesis inhibition reporter; in the data active = inhibition mostly above about 28%, no sharp cut-off; inactive = mostly below about 43%; also: 0% is about no effect
* = called active by the depositor; [ ] = dose if it differs, or a comment. Unless noted, calls follow the shape of the dose curve; as a rule, active = well fitted curve in the direction sought with a large enough effect; inconclusive = small, poorly fitted or top-dose-only effect, or another doubt; inactive = no such curve, though single readings can be large; an effect the other way counts as inactive or inconclusive.

`Cc1ccc2[nH]c(C(=O)N/N=C/c3ccc([N+](=O)[O-])cc3)c(C)c2c1` gave CHX counter -2, Giardia FBPA inh -3%, Pf growth 48h 13%, Pf growth 96h 14%, NS1 function inh -1% and Shiga inhibitor 16.
CCOc1nc(NCCO)nc(Nc2ccccc2F)n1 was read as CHX counter 17*, Giardia FBPA inh -2%, Pf growth 48h 22%, Pf growth 96h 25%, NS1 function inh -2% and Shiga inhibitor 48.
Screening COC(=O)c1cn(C(=O)c2ccc(F)cc2)c2ccccc12 returned CHX counter -3, Giardia FBPA inh -1%, Pf growth 48h -1%, Pf growth 96h 6%, NS1 function inh -3% and Shiga inhibitor -4.
For O=C(CCc1ccccc1)NC(NC(=S)Nc1cccc(Cl)c1)C(Cl)(Cl)Cl (configuration not stated) the results were CHX counter -1, Giardia FBPA inh 4%, Pf growth 48h inconclusive, Pf growth 96h 9.3µM*, NS1 function inh 1% and Shiga inhibitor -7.
Screening Cc1ccc(-n2c(SCC3CCCCO3)nnc2-c2ccco2)cc1 (configuration not stated) returned CHX counter -5, Giardia FBPA inh 0%, Pf growth 48h inconclusive, Pf growth 96h inconclusive, NS1 function inh -13% and Shiga inhibitor 2.
For N#Cc1c(N2CCOCC2)nc(N2CCCCC2)c2c1CCN(C1CCCCC1)C2 the results were CHX counter -5, Giardia FBPA inh -3%, Pf growth 96h 1.5µM*, NS1 function inh 1% and Shiga inhibitor -5.
For O=C(C[C@H]1C(=O)N(CCc2ccccc2)C[C@@H]1Cc1ccccc1)Nc1ccccc1 the results were CHX counter 4, Giardia FBPA inh 10%, Pf growth 48h inconclusive, Pf growth 96h 10µM*, NS1 function inh -11% and Shiga inhibitor 6.
`C/C(=N\NC(=O)c1ccco1)c1ccc(C(=O)O)s1` gave CHX counter 50*, Pf growth 48h 1%, Pf growth 96h -13%, NS1 function inh 5% and Shiga inhibitor 80*.
Screening COc1ccc(Cc2nnc(N/N=C/c3ccc(O)cc3O)[nH]c2=O)cc1OC returned CHX counter 1, Giardia FBPA inh -1%, Pf growth 48h 4.1µM*, Pf growth 96h inconclusive, NS1 function inh inconclusive and Shiga inhibitor 14.
Screening COc1ncc2ncc(=O)n(CCC#N)c2n1 returned Giardia FBPA inh 0%.
OC(c1ccccc1)C1CN(Cc2ccccc2)CCC1(O)c1ccccc1 (configuration not stated) was read as CHX counter -5, Giardia FBPA inh 6%, Pf growth 48h 0.74µM*, Pf growth 96h -2%, NS1 function inh -1% and Shiga inhibitor -11.
`Cc1nc(SCc2c(F)cccc2Cl)n[nH]1` gave CHX counter 15*, Giardia FBPA inh -12%, Pf growth 48h 27%, Pf growth 96h 11%, NS1 function inh -7% and Shiga inhibitor 24.
Screening NC(N)=NCCN1CCCCCCC1 returned Giardia FBPA inh -2%, Pf growth 48h -29%[12.8 µM] and Pf growth 96h inconclusive.
`COc1ccc(OC)c(NC(=O)CN2C(=O)COc3ccc(S(=O)(=O)N4CCCC4)cc32)c1` gave CHX counter 1, Giardia FBPA inh 12%, Pf growth 48h inconclusive, Pf growth 96h -22%, NS1 function inh -10% and Shiga inhibitor -5.

High-throughput results deposited in PubChem BioAssay by National Center for Advancing Translational Sciences (NCATS).
